The whole screen tested about 370,000 compounds, of which about 1,100 (0.3%) were called active. Inconclusive results (about 1%) are left out. The call rests on the fitted dose curve; in most records, active means well fitted activation curve with a large enough effect; inconclusive means small, poorly fitted or top-dose-only effect; inactive means flat fitted curve, though single readings scatter. The entries come from a sample that favours actives as a whole. A call without a number means that no potency is given here.
Potency means the concentration at half of the fitted maximal effect.

Sequence of Relaxin receptor 1 (Homo sapiens) (Q9HBX9 whole entry, looked up): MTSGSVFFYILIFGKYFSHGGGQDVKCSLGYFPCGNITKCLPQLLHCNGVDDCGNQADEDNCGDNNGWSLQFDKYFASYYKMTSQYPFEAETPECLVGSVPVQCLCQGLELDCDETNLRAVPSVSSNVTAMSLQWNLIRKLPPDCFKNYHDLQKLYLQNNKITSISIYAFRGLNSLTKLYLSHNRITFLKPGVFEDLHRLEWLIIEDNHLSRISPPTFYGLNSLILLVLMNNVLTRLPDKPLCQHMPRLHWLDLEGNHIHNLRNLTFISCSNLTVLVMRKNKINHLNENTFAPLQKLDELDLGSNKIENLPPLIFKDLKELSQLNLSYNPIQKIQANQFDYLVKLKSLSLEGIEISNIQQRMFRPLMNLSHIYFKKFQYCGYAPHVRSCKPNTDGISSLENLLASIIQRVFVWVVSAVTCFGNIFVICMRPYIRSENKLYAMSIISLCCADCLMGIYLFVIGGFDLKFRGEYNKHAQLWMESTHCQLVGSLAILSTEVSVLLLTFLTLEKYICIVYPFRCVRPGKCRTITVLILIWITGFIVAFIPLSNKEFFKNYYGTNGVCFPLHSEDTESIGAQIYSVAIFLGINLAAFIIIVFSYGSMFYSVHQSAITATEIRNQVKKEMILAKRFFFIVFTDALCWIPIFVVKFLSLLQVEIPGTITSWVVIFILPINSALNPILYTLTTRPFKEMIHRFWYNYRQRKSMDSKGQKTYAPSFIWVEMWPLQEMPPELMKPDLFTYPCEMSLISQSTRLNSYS

This test has as its target Relaxin receptor 1 (Homo sapiens) (UniProt Q9HBX9). The experiment in a line: qHTS Assay for Agonists of the Relaxin Receptor RXFP1. Further: nearly all actives have a fitted effect of over 60% in size. Particulars: HEK293T-RXFP1 cAMP TR-FRET, 30 min; series mostly up to 57.5 µM. The source says: NIH Chemical Genomics Center [NCGC] NIH Molecular Libraries Probe Production Centers Network [MLPCN] MLPCN Grant: R03 MH085705-01A1 Assay Submitter (PI): Alexander Agoulnik NCGC Assay Overview: The relaxin hormone is involved in the variety of biological functions in normal tissues and diseases. The role of relaxin is well-established in female reproduction and parturition, mammary gland and endometrial development, maintenance of myometrial quiescence during pregnancy. Relaxin signaling through its G protein-coupled receptor (GPCR) RXFP1 results in ECM remodeling through regulation of collagen deposition, cell invasiveness, proliferation and overall tissue homeostasis. […] Recombinant human relaxin (rhRlx) is currently being tested in clinical trials as a protective agent in congestive heart failure, in treating severe preeclampsia, and as an anti-fibrotic agent in systemic sclerosis. Upon relaxin binding RXFP1 activation leads to the activation of adenylate cyclase (AC) via Gs. cAMP will activate PKA, which phosphorylates many signaling proteins. Thus, detection of cAMP increase is an easy and reliable indication of relaxin receptor activation. To screen for agonists of the relaxin receptor, a HEK293T cell line stably transfected with RXFP1 was used. RXFP1 activation was assayed by changes in cAMP levels as detected with a time-resolved fluorescence energy transfer (TR-FRET) cAMP detection kit.
NCGC Assay Protocol Summary: This is a cell-based assay for cAMP second messenger response to screen for agonists of the RXFP1 receptor. The assay was conducted in the presence of a PDE4 inhibitor (Ro 20174). The cells were lysed and the cAMP levels were measured with a TR-FRET cAMP kit. Presence of cAMP in the cell lysate disrupts binding between the cryptate-labeled anti-cAMP and d2-labeled cAMP pair, leading to a decrease in the TR-FRET signal. Data were normalized to the controls for basal activity (buffer only) and 100% activity (29 nM porcine relaxin). The EC50 values were determined from concentration-response data modeled with the standard Hill equation 1536-well assay protocol for the HEK293 RXFP1 cAMP assay: (1) Add 3 ul HEK293 RXFP1 cell culture. 2000 cells/well in DMEM/F12, 10% FBS, 1x Pen/Strep (dispensed offline with MultiDrop Combi). (2) Incubate 16-24 hr at 37C, 5% CO2. (3) Add 1 ul 400uM Ro20174 in DPBS, 0.05% BSA, 0.005% Tween 20. (3) Add 23 nl compounds in DMSO solution. Final concentration was 0.5 - 58 uM. (4) Incubate 30 min at 37C, 5% CO2. (5) Add 1 ul cAMP-d2 in lysis buffer (HTRF cAMP HiRange kit, CisBio). (6) Add 1 ul anti-cAMP antibody-cryptate in lysis buffer (HTRF cAMP HiRange kit, CisBio). (7) Incubate 30 min at room temperature. (6) Detect the assay plate in a ViewLux plate reader (PerkinElmer) with Ex=320 nm, Em1=615 nm and Em2=665 nm. Keywords: relaxin, RXFP1, RXFP2, G-protein coupled receptor, cAMP, agonist, high throughput screening, MLSMR, MLSCN, NIH Roadmap, qHTS and NCGC
Take `COc1ccc(CNC(=O)c2cc3c(=O)[nH]c4ccccc4c3s2)cc1`: the Potency result was “inactive”.

Consider `O=C(Nc1ccccc1Br)c1cc(CN2CCCC2)on1`, for which the Potency entry is “inactive”.

Take `Cn1c(=O)c2c(ncn2CC(=O)N2CCN(c3ccccc3)CC2)n(C)c1=O`: the Potency entry was “inactive”.

For `O=c1c2sccc2nc(SCc2cc(=O)n3ccccc3n2)n1-c1ccc(Br)cc1`, the Potency result was “inactive”.

Consider `CCCn1c(NCc2ccccc2F)nc2ccccc21`, for which the Potency result was “inactive”.

Regarding `O=C(CSc1nccn1C1CCCC1)Nc1cc(C(F)(F)F)ccc1Cl`, the Potency entry was “inactive”.

As for `CCOc1ccccc1C(=O)Nc1ccc2c(c1)N(C)C(=O)c1ccccc1S2`, the Potency result is “inactive”.

`Cc1ccc(S(=O)(=O)N(Cc2nc(-c3ccc(Cl)cc3)no2)C2CCCCC2)cc1`: the Potency result was “inactive”.

On to `COc1ccc(NC(=O)CCc2nnc3n(CC(C)C)c(=O)c4ccccc4n23)cc1OC`, for which the Potency result was “inactive”.

For the molecule `CCOC(=O)c1ccc(CSc2nnc3cc(C)c4ccccc4n23)cc1`, the Potency result was “inactive”.

On to `CCOC(=O)c1sc(=NC(=O)c2ccc(Br)cc2)n(C)c1C`, for which the Potency is 17.8 µM (active).

Regarding `CCOC(=O)CNC(=O)CSc1ccc2nnc(-c3cccnc3)n2n1`, the Potency is 17.8 µM (active).

With `Cc1nn2c(=O)cc(COC(=O)c3cccc(NC(=O)COc4ccccc4Cl)c3)nc2s1`, the Potency result is “inactive”.

In the case of `Cc1cc(OCC(=O)NCC2(N(C)C)CCCCC2)cc(C)c1Cl`, the Potency entry is “inactive”.

`CC1(C)Cc2nc3sc4c(SCC(=O)NC(c5ccccc5)c5ccccc5)ncnc4c3cc2CO1`: the Potency was 3.16 µM (active).

Turning to `CCC(=O)Nc1ccccc1-c1nc2ccccc2n(CC(=O)Nc2ccc(C)c(C)c2)c1=O`, the Potency entry was “inactive”.

On to `CCOc1ccc(C2C(=O)N(C3CCCCC3)CC(=O)N2CCC2=CCCCC2)cc1OC` (stereo not drawn), for which the Potency entry was “inactive”.

`COc1ccc(C(=O)COC(=O)c2nn(C)c(=O)c3ccccc23)c(OC)c1`: the Potency result is “inactive”.

As for `CCCCNC(=O)CSc1nc2cc3c(cc2c(=O)n1CCCCCC(=O)NCc1ccc2c(c1)OCO2)OCO3`, the Potency result was “inactive”.

Regarding `O=C(CN1C(=O)COc2ccc(S(=O)(=O)N3CCCCCC3)cc21)N1CCN(c2cccc(C(F)(F)F)c2)CC1`, the Potency result was “inactive”.

`Cc1c(C)n(Cc2ccc(Cl)cc2)c2ccc(C(=O)NCCc3ccc(S(N)(=O)=O)cc3)cc12`: the Potency result is “inactive”.

For the molecule `COc1ccccc1OCC(=O)Nc1nnc2n1CCS2`, the Potency entry is “inactive”.

As for `COc1cccc(-n2cc(C(=O)NCc3cccc(Cl)c3)c3ccccc3c2=O)c1`, the Potency result is “inactive”.

In the case of `COc1ccc(CNC(=O)CSc2n[nH]c(-c3ccc(F)cc3)n2)cc1`, the Potency entry was “inactive”.

As for `COc1ccc(-c2cn3c(n2)sc2cc(C(=O)Nc4ccccc4F)ccc23)cc1`, the Potency entry is “inactive”.

Turning to `CCOc1cccc2sc(N3CCN(C(=O)C4CC4)CC3)nc12`, the Potency result is “inactive”.

`Cc1cccc(Cn2c(SCc3ccc(C(=O)N4CCC(C)CC4)cc3)nc3ccncc32)c1`: the Potency result was “inactive”.

For `N#Cc1nc(/C=C/c2ccc(F)cc2)oc1NC1CCCCC1`, the Potency entry is “inactive”.

For `CCCC(=O)Nc1ncnc2c1ncn2[C@@H]1O[C@@H]2OP(=O)(O)OC[C@H]2[C@H]1OC(=O)CCC`, the Potency was 0.631 µM (active).

Consider `CCCC(=O)Nc1cc2nn(-c3ccccc3)nc2cc1C`, for which the Potency result was “inactive”.

In the case of `CCN(CC)S(=O)(=O)c1ccc(C(=O)N=c2sc3cccc(OC)c3n2C)cc1`, the Potency result is “inactive”.

Turning to `Cc1nnc(SCc2cccc(Cl)c2)n(N)c1=O`, the Potency result was “inactive”.

On to `Cc1cc2c(cc3c(SCc4nc(-c5ccccc5)oc4C)nnc(C)n32)o1`, for which the Potency result was “inactive”.

With `O=C(CSc1ncnc2scc(-c3ccccc3)c12)NCc1ccc2c(c1)OCO2`, the Potency entry was “inactive”.

For `CCOc1ccc(S(=O)(=O)N(CC(=O)NCCSCc2ccc(C)cc2)c2ccccc2)cc1`, the Potency entry is “inactive”.

Consider `COc1cccc(-c2nc(CS(=O)(=O)CC(=O)N3CCN(c4cc(C)ccc4C)CC3)c(C)o2)c1`, for which the Potency entry was “inactive”.

On to `O=C1CN(C(=O)Nc2ccccc2C(F)(F)F)C(c2ccccc2)c2c(sc3c2CCCC3)N1` (stereo not drawn), for which the Potency result is “inactive”.

With `CCOC(=O)c1c(C)[nH]c(CCC(=O)NCCCN2CCN(c3cccc(Cl)c3)CC2)c1C`, the Potency result was “inactive”.

Turning to `CCCSc1ncc(Cl)c(C(=O)Nc2c(C(=O)Nc3ccccc3)oc3ccccc23)n1`, the Potency entry is “inactive”.

As to `O=C(CN1CCN(Cc2ccc(Cl)cc2)C1=O)NCc1ccc(F)cc1`, the Potency entry was “inactive”.

As to `Cc1ccc(C)n1-c1nnc(N2CCC(C(=O)NCc3ccccc3Cl)CC2)s1`, the Potency entry was “inactive”.

Turning to `COc1ccccc1/C=C/c1nc(C#N)c(NC(C)c2ccccc2)o1` (stereo not drawn), the Potency entry is “inactive”.

Take `NS(=O)(=O)c1ccc(CCNC(=O)CCCCCn2c(=O)[nH]c3ccccc3c2=O)cc1`: the Potency entry was “inactive”.

For `Cc1cc2c(cc3c(SCc4cccc(Cl)c4)nnc(C)n32)o1`, the Potency was 22.4 µM (active).

On to `COc1ccc(S(=O)(=O)NCC(c2ccc(N(C)C)cc2)N2CCCC2)cc1` (stereo not drawn), for which the Potency entry was “inactive”.

As to `Cc1ccc(Cl)cc1N1CCN(S(=O)(=O)c2cc3[nH]c(=O)c(=O)[nH]c3cc2C)CC1`, the Potency result was “inactive”.

Regarding `COc1ccc(CCNC(=O)CCCCn2c(=O)c3ccccc3n(Cc3ccccc3C)c2=O)cc1OC`, the Potency result is “inactive”.

For the molecule `CCOC(=O)c1sc(=NC(=O)/C=C/c2cccs2)n(C)c1C`, the Potency entry is “inactive”.

In the case of `CC(C)c1ccc(NC(=O)c2ccc(Cn3nc(N4CCN(c5ccccc5)CC4)ccc3=O)o2)cc1`, the Potency result was “inactive”.

Regarding `CCc1ccc(NC(=O)CN2CCSc3ccc(S(=O)(=O)N4CCCC4)cc32)cc1`, the Potency entry is “inactive”.

On to `CCOC(=O)c1ccc(N2C(=O)c3[nH]nc(-c4ccccc4)c3C2c2ccc(C(C)C)cc2)cc1` (stereo not drawn), for which the Potency result is “inactive”.

Regarding `COc1ccc2c(c1)c(=O)c(C(=O)c1ccccc1)cn2CC(=O)Nc1ccc2c(c1)OCCO2`, the Potency result was “inactive”.

As to `CCCN1C(=O)C(O)(CC(=O)c2ccc(CC)cc2)c2cc(Br)ccc21` (stereo not drawn), the Potency result was “inactive”.

`COc1cccc(C(=O)Nc2nnc(S(=O)(=O)N(C)c3ccccc3)s2)c1`: the Potency result is “inactive”.

Take `Cc1ccc(Nc2c(-c3ccc(Cl)cc3)nc3sccn23)c(C)c1`: the Potency result was “inactive”.

Consider `CCc1ccc(-n2c(SCc3cc(=O)n4cc(Br)ccc4n3)nc3[nH]ncc3c2=O)cc1`, for which the Potency is 20 µM (active).

Regarding `Cc1ccccc1CSc1nc(-c2ccccc2)nc2c1Cc1c(CO)cnc(C)c1O2`, the Potency entry was “inactive”.

For `O=C(CSc1nccn1-c1ccc(F)cc1)Nc1cccc2ccccc12`, the Potency result is “inactive”.

In the case of `CCCS(=O)(=O)c1c(Nc2ccccc2C)sc(C(=O)c2ccccc2)c1N`, the Potency entry is “inactive”.

As for `O=c1cc(-c2ccccc2)n2c(SCc3ccccc3)nnc2[nH]1`, the Potency result was “inactive”.

As for `Cc1cc(NS(=O)(=O)c2ccc(NC(=O)c3ccccc3C)cc2)nc(C)n1`, the Potency result is “inactive”.

With `COC(=O)c1ccc(CSc2ccc3nnc(-c4ccccc4)n3n2)o1`, the Potency entry is “inactive”.

Consider `COc1cccc(CNC(=O)Cn2ncn3c(cc4ccccc43)c2=O)c1`, for which the Potency entry is “inactive”.

These data come from PubChem BioAssay AID2676 (National Center for Advancing Translational Sciences (NCATS), 2010).
